Reference: PubChem BioAssay (NCI)
About 79,000 compounds went through this panel and 15% of them were active in at least one assay; those are over-represented in the sample as a whole. The source made the active and inactive calls. Cut-off read from the data, not from the text of the source: active = growth inhibition above about 70%; inactive = the rest.

Tests used:
[1] = NCI Yeast Anticancer Drug Screen. Data for the rad50 strain (AID 155);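 note: 0% = growth of vehicle-only cultures of the same strain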; settings: S. cerevisiae rad50 strain growth inhibition, active compounds read high
Procedure, shortened: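 Yeast carrying a defined DNA repair defect were exposed to test compounds, and growth was compared with vehicle-treated controls to give percent inhibition.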

[2] = NCI Yeast Anticancer Drug Screen. Data for the mec2-1 strain (AID 157); settings: S. cerevisiae mec2-1 strain, active compounds read high
Procedure, shortened: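 Yeast mec2-1 mutant treated with compound. Readout: growth inhibition vs vehicle controls.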

[3] = NCI Yeast Anticancer Drug Screen. Data for the sgs1 mgt1 strain (AID 161);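 note: 0% = growth of cultures given vehicle only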; settings: S. cerevisiae sgs1 mgt1 strain, active compounds read high
Procedure, shortened: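 Read-out: growth inhibition vs vehicle controls. Cells: mutant yeast strain deficient in DNA damage repair.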

[4] = NCI Yeast Anticancer Drug Screen. Data for the cln2 rad14 strain (AID 165);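 note: 0% = growth equal to vehicle treated cultures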; settings: S. cerevisiae cln2 rad14 strain, active compounds read high
Procedure, shortened: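 cln2 rad14 yeast strain; compound exposure; growth inhibition read vs vehicle controls.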

[5] = NCI Yeast Anticancer Drug Screen. Data for the bub3 strain (AID 167); settings: S. cerevisiae bub3 mutant strain, active compounds read high
Procedure, shortened: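 Compounds were applied to a genetically altered yeast strain carrying a cell-cycle control defect. Growth inhibition was scored against vehicle-treated controls.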

[6] = NCI Yeast Anticancer Drug Screen. Data for the mlh1 rad18 strain (AID 175); settings: S. cerevisiae mlh1 rad18 strain growth inhibition, active compounds read high
Procedure, shortened: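 Yeast w/ defined DNA-repair lesions; compound exposure; growth vs vehicle controls → % inhibition.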

[7] = at 5.0 µM (retest, dose inferred, filed as 0.5)
[8] = at 50.0 µM (retest, dose inferred, filed as 5.0)

Measured: growth inhibition

S=c1[nH]c2c(-c3ccccc3)cccc2s1
inactive: [1]; [7] -4% | [1]; at 50.0 µM 62.1% | [2]; [7] -6% | [2]; [8] 62% | [3]; [7] 12% | [4]; [7] -16% | [4]; [8] 41% | [4]; at 50.0 µM 60.5% | [5]; [7] -20% | [5]; [8] 44% | [5]; at 50.0 µM 53.8% | [6]; [7] 1% | [6]; [8] 65%
active: [1]; [8] 74% | [2]; at 50.0 µM 76.9% | [3]; [8] 78% | [3]; at 50.0 µM 86.2% | [6]; at 50.0 µM 87.5%

CCCCCCCCCC1OCC(O)CO1 (stereo not given) (tested in a mixture with another compound)
inactive: [1]; [7] 7% | [1]; [8] 66% | [2]; [7] 9% | [3]; [7] 10% | [4]; [7] 3% | [5]; [7] 8% | [6]; [7] 12%
active: [1]; at 50.0 µM 99% | [2]; [8] 79% | [2]; at 50.0 µM 96.1% | [3]; [8] 96% | [3]; at 50.0 µM 98.7% | [4]; [8] 90% | [4]; at 50.0 µM 86.4% | [5]; [8] 87% | [5]; at 50.0 µM 89.3% | [6]; [8] 98% | [6]; at 50.0 µM 99.5%

CCOC(=O)[C@@H](F)[C@H](Br)C(=O)OCC
inactive: [2]; [7] 58% | [4]; [7] 55%
active: [1]; [7] 86% | [1]; [8] 99% | [1]; at 50.0 µM 89.2% | [2]; [8] 100% | [2]; at 50.0 µM 93.2% | [3]; [7] 75% | [3]; [8] 100% | [3]; at 50.0 µM 88.4% | [4]; [8] 100% | [4]; at 50.0 µM 89.2% | [5]; [7] 88% | [5]; [8] 100% | [5]; at 50.0 µM 84.7% | [6]; [7] 80% | [6]; [8] 99% | [6]; at 50.0 µM 93.2%

COc1cccc2c1C(=O)c1c(O)c3c(c(O)c1C2=O)C[C@@](O)(/C(C)=N\NC=O)C[C@@H]3OC1CC(N)C(O)C(C)O1 (stereo not given in full)
inactive: [1]; [7] -3% | [2]; [7] -1% | [2]; [8] 45% | [2]; at 50.0 µM 49.5% | [3]; [7] -4% | [3]; [8] 38% | [4]; [7] 8% | [4]; [8] 51% | [4]; at 50.0 µM 39.9% | [5]; [7] 17% | [6]; [7] 4%
active: [1]; [8] 86% | [1]; at 50.0 µM 75% | [3]; at 50.0 µM 72.7% | [5]; [8] 84% | [5]; at 50.0 µM 76.5% | [6]; [8] 90% | [6]; at 50.0 µM 76%

C=C1C(=O)OC(CCCCCCCCCCCCC)C1C(=O)O (stereo not given)
active: [1]; [8] 89% | [1]; at 50.0 µM 84% | [2]; [7] 93% | [2]; [8] 89% | [2]; at 50.0 µM 89.5% | [3]; [7] 71% | [3]; [8] 84% | [3]; at 50.0 µM 76.3% | [4]; [8] 85% | [4]; at 50.0 µM 85% | [5]; [7] 86% | [5]; [8] 90% | [5]; at 50.0 µM 86.5% | [6]; [7] 86% | [6]; [8] 89% | [6]; at 50.0 µM 80.8%
inactive: [1]; [7] 69% | [4]; [7] 63%

COc1cccc(C2c3cc4c(cc3OC(NNc3ccccc3)C2C)OCO4)c1O (stereo not given)
inactive: [1]; [7] -8% | [2]; [7] -5% | [3]; [7] 1% | [4]; [7] 19% | [5]; [7] -8% | [6]; [7] 27%
active: [1]; [8] 88% | [1]; at 50.0 µM 94% | [2]; [8] 79% | [2]; at 50.0 µM 95.3% | [3]; [8] 93% | [3]; at 50.0 µM 95.8% | [4]; [8] 88% | [4]; at 50.0 µM 94.2% | [5]; [8] 97% | [5]; at 50.0 µM 96.8% | [6]; [8] 91% | [6]; at 50.0 µM 95.7%

Cc1ccc(C)c2c3c([nH]c12)-c1ccccc1CC3
inactive: [1]; [7] 1% | [1]; [8] 3% | [2]; [7] -3% | [2]; [8] 2% | [3]; [7] -4% | [3]; [8] 10% | [4]; [7] -1% | [4]; [8] 7% | [5]; [7] 0% | [5]; [8] 4% | [6]; [7] 6% | [6]; [8] 9%
active: [1]; at 50.0 µM 98.5% | [2]; at 50.0 µM 92.8% | [3]; at 50.0 µM 83.5% | [4]; at 50.0 µM 80% | [5]; at 50.0 µM 96.7% | [6]; at 50.0 µM 94.8%

Clc1ccc(C2NC(c3ccccc3)c3c(ccc4ccccc34)O2)cc1 (stereo not given)
active: [1]; at 50.0 µM 70.5% | [4]; at 50.0 µM 81.2% | [6]; at 50.0 µM 77.7%
inactive: [1]; [7] -4% | [1]; [8] 26% | [2]; [7] 7% | [2]; [8] 19% | [2]; at 50.0 µM 66.2% | [3]; [7] 2% | [3]; [8] 39% | [3]; at 50.0 µM 27.1% | [4]; [7] 1% | [4]; [8] 15% | [5]; [7] 3% | [5]; [8] 7% | [5]; at 50.0 µM 58.6% | [6]; [7] 27% | [6]; [8] 53%

COC(=O)C1C2CC3c4[nH]c5cc(OC)c(Br)cc5c4CCN3CC2CC(OC(=O)c2cc(OC)c(OC)c(OC)c2)C1OC (stereo not given)
inactive: [1]; [7] -4% | [2]; [7] -4% | [3]; [7] -5% | [4]; [7] 8% | [5]; [7] -16% | [6]; [7] -30%
active: [1]; [8] 91% | [1]; at 50.0 µM 89.7% | [2]; [8] 74% | [2]; at 50.0 µM 87.5% | [3]; [8] 82% | [3]; at 50.0 µM 86.2% | [4]; [8] 86% | [4]; at 50.0 µM 84.3% | [5]; [8] 87% | [5]; at 50.0 µM 86.2% | [6]; [8] 97% | [6]; at 50.0 µM 86.6%

O=C1NC(Cc2ccccc2)C(=O)O1 (stereo not given)
inactive: [1]; [7] 0% | [1]; [8] -6% | [1]; at 50.0 µM -2.1% | [2]; [7] -2% | [2]; [8] -3% | [2]; at 50.0 µM 3.35% | [3]; [7] -3% | [3]; [8] 13% | [3]; at 50.0 µM 11.1% | [4]; [7] -11% | [4]; [8] 6% | [4]; at 50.0 µM -13.8% | [5]; [7] -1% | [5]; [8] -2% | [5]; at 50.0 µM 43.9% | [6]; [7] -1% | [6]; [8] -6% | [6]; at 50.0 µM 4.25%
